A selection: hits, their analogues and other compounds. The true share with any hit is near 3.6%.
Autofluor counter = counter-screen for toxin protease inhibitors: compound fluorescence | AID 624483 | actives 3.1% (n = 360,000) | compound autofluorescence counterscreen, microsphere flow cytometry; stronger effect = higher value | fluorescence intensity (test concentration not listed); in the data active means fluorescence intensity above about 16000; inconclusive means no clear call, values can overlap the other calls
BoNT A protease = BoNT/A light chain protease inhibitors, primary screen, biochemical, flow cytometry, MLPCN library. multiplex microsphere protease substrate cleavage. inhibition, % at 10 µM. actives 0.17% (n = 360,000). AID 588499, 2011; further: plate controls were buffer without enzyme for full effect and enzyme alone for no effect
MazEF act = activators of E. coli MazEF toxin-antitoxin RNase, primary screen, biochemical, fluorescence, uHTS; Endoribonuclease toxin MazF (Escherichia coli (strain K12)), P0AE70; FAM/BHQ RNA-DNA oligo cleavage fluorescence, 5 h; activation, % at 20 µM; actives 0.32% (n = 350,000); in the data active means activation above about 50%
Anthrax LF inh2 = Bacillus anthracis LF protease inhibitors, primary screen, biochemical, multiplex microsphere, MLPCN library | Lethal factor (Bacillus anthracis), P15917 | multiplex microsphere protease cleavage assay | inhibition, % at 10 µM | actives 0.12% (n = 360,000); further: plate controls were buffer without enzyme for full effect and enzyme alone for no effect
Target sequence (P15917 whole entry, looked up): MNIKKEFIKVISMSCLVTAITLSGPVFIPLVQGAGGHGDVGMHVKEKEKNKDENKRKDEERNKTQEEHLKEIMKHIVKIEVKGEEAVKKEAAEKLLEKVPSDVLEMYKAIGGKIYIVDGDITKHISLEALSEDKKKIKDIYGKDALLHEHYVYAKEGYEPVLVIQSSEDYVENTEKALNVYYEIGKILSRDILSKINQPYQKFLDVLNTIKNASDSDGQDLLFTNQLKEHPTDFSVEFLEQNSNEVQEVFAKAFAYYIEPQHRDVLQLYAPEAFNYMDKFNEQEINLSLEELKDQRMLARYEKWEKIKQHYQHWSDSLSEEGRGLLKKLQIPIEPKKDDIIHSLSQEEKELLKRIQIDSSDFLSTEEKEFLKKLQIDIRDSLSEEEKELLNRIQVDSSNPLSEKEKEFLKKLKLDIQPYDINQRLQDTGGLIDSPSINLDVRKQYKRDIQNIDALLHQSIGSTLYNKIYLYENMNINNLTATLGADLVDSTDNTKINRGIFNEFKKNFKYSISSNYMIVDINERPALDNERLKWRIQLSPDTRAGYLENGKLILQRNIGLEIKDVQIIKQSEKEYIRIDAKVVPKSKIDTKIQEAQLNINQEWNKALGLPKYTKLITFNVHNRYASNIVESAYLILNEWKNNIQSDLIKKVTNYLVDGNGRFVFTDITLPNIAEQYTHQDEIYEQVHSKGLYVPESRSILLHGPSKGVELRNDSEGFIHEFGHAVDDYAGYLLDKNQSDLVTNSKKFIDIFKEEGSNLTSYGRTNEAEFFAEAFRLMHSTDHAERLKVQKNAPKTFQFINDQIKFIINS
BoNT-F LC inh = BoNT/F light chain protease inhibitors, primary screen, biochemical, flow cytometry, MLPCN library; Multiplex microsphere protease cleavage assay; inhibition, % at 10 µM; actives 0.22% (n = 360,000); AID 588497, 2011; in the data active means inhibition above about 35%, passing the limit was not always enough; inconclusive means no clear call, values can overlap the other calls; further: plate controls were buffer without enzyme for full effect and enzyme alone for no effect
* marks the source's active call; other numbers are inactive results; ? = inconclusive; . = no result shown. Unless noted, no stated cut-off is given here; in the data, active means inhibition above about 30%; inconclusive means no clear call, values can overlap the other calls; inactive means below that.

SMILES	Autofluor counter	BoNT A protease	MazEF act	Anthrax LF inh2	BoNT-F LC inh
O=C(COc1ccc(S(=O)(=O)NCc2ccccc2)cc1Cl)NCc1ccncc1	6416	0	0	-1	-2
COc1cc(OC)nc(C(NC(=O)C2CCN(Cc3ccc(Oc4ccccc4)cc3)CC2)c2ccc(F)cc2)n1 (stereo not given)	3888	0	.	-2	-6
CCC1CCCCN1Cc1ccc(CNS(=O)(=O)c2ccc3c(c2)oc(=O)n3C)o1 (stereo not given)	22053*	-6	-19	-2	-10
COc1ccc(CN2C(=O)C(CC(=O)NC(c3ccccc3)c3ccccc3)CC(C(=O)N(C)C)=C2C)cc1 (stereo not given)	3531	0	2	0	2
CCCC(=O)N1CCN(C2=NS(=O)(=O)c3ccccc32)CC1	23423*	?	3	-4	-6
COc1ccc(N2C(=O)CSC23C(=O)N2CCCc4cccc3c42)cc1 (stereo not given)	5932	0	0	-9	-13
O=c1[nH][nH]c(=O)c(Cl)c1Cl	3551	0	-7	2	0
CCc1ccc(NC(=O)CC2C(=O)Nc3c2c(=O)n(C)c(=O)n3C)cc1 (stereo not given)	22007*	3	-12	1	7
Cn1c(=O)c(NCCO)c2c3c(cccc31)C(=O)c1ccccc1-2	4675	6	-490	1	10
COc1ccc(-n2c(-c3ccccc3)cc3c2CCCC3=O)cc1	22566*	?	14	-4	3
CCOc1c(Cl)cc(C(=O)NCCN2CCCCC2)cc1Cl	22799*	4	6	2	4
Cc1ccc2c(c1)c1c(n2C)C(C(N)=O)CCC1 (stereo not given)	22355*	0	9	-3	-1
Cc1cccc(NC(=O)CSc2nnc([C@@H](N)Cc3c[nH]c4ccccc34)o2)c1C	23387*	-1	0	-4	-8
CCCCn1c(=O)c(C(=O)c2ccccc2)nc2ccccc21	21629*	-7	-4	-1	-7
Cc1ccc(-n2c(-c3ccncc3)nnc2-c2ccco2)cc1	3557	1	10	1	1
Cc1ccc(NC(=O)c2ccc3c(c2)N(CC(=O)N2CCCCC2)C(=O)C(C)(C)O3)cc1	23135*	-2	6	-6	-2
COc1ccc(CNC(=O)CN(C)Cc2ccc(C(C)(C)C)cc2)cc1	2863	0	-3	6	19
COc1cccc(C(N)c2nc(-c3cc(F)cc(F)c3)cs2)c1 (stereo not given)	3846	0	.	1	-3
O=C(NCC(=O)N1CCN(c2ccccc2O)CC1)c1ccccc1	3645	-2	2	6	3
COc1ccc(-c2noc(CSc3nnc(Cc4ccccc4)n3-c3ccc(Cl)cc3)n2)cc1	24663*	-3	-7	-3	-7
Cc1ccc(S(=O)(=O)Nc2ccc(NC(=O)CN3CCCCC3)c(Cl)c2)cc1	19818*	1	-1	-10	2
CCN1C(=O)[C@H]2[C@@H](c3ccc(C)cc3)N[C@]3(CCCN(CCC(C)C)C3=O)[C@H]2C1=O	3047	-1	8	1	-6
CC(=O)Nc1ccc2ccccc2c1[N+](=O)[O-]	3339	0	3	4	1
O=C(O)C1C2C=CC(C2)C1C(=O)N1CCOCC1 (stereo not given)	12793	0	-7	2	1
Cc1ccc(Cn2c(CN3CC(C)OC(C)C3)nc3c2c(=O)[nH]c(=O)n3C)cc1 (stereo not given)	20485*	0	1	-3	0
SMILES	Autofluor counter	BoNT A protease	MazEF act	Anthrax LF inh2	BoNT-F LC inh
CCn1c(CCc2ccccc2)nnc1SCC(N)=O	3042	4	13	28	37*
CN(C)C(=O)c1cccc(-c2cnc3c(NC=O)cc(-c4ccccc4F)cn23)c1	3149	0	.	-3	1
COc1ccc(/C=C2/N=C(SCC(=O)Nc3cc(C)on3)N(c3ccccc3)C2=O)cc1	8620	1	70*	1	6
Cc1nc(N2CCN(Cc3ccc4c(c3)OCO4)CC2)nc2c1C(=O)CC(c1ccco1)C2 (stereo not given)	?	?	-6	?	?
O=C(CN1C(=O)COc2ccccc21)N(Cc1cccnc1)Cc1cccc(F)c1	16903*	?	-7	0	-4
Clc1ccc(-n2ncc3c(NCCN4CCOCC4)ncnc32)cc1	3403	1	0	2	20

Source: PubChem (several laboratories)
